The sequences below were run against pT7_6His-AlfaTag-HOXD13 (human, UniProt P35453 263-343) (assay: PADIT-seq). Conditions: dsDNA, one strand shown.
Sequence of pT7_6His-AlfaTag-HOXD13 (P35453 263-343): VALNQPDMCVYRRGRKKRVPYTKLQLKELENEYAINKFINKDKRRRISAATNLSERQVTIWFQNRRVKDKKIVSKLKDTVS

| Sequence | binding signal [log2FC] |
| --- | --- |
| CTCGAGGATATCAAGATCTGGCCTCGGCATTTTAGTGGGAACCTCTAGCTAGCCGACTCACTATAGGGATAATCGCCCTGAGCAAAGACC | 1.61 ± 0.0939 |
| CTCGAGGATATCAAGATCTGGCCTCGGCGTTTTATAAGGAACCTCTAGCTAGCCGACTCACTATAGGGATAATCGCCCTGAGCAAAGACC | 3.26 ± 0.0829 |
| CTCGAGGATATCAAGATCTGGCCTCGGCCATGTAAAAGGAACCTCTAGCTAGCCGACTCACTATAGGGATAATCGCCCTGAGCAAAGACC | 1.41 ± 0.0975 |
| CTCGAGGATATCAAGATCTGGCCTCGGCTACTGGGCGGGAACCTCTAGCTAGCCGACTCACTATAGGGATAATCGCCCTGAGCAAAGACC | -1.09 ± 0.112 |
| CTCGAGGATATCAAGATCTGGCCTCGGCTAAGTAAAAGGAACCTCTAGCTAGCCGACTCACTATAGGGATAATCGCCCTGAGCAAAGACC | 0.166 ± 0.108 |
| CTCGAGGATATCAAGATCTGGCCTCGGCTTTTTAAGAGGAACCTCTAGCTAGCCGACTCACTATAGGGATAATCGCCCTGAGCAAAGACC | 2.84 ± 0.0822 |
| CTCGAGGATATCAAGATCTGGCCTCGGCGTTTTACAAGGAACCTCTAGCTAGCCGACTCACTATAGGGATAATCGCCCTGAGCAAAGACC | 3.54 ± 0.0799 |
| CTCGAGGATATCAAGATCTGGCCTCGGCGTTTTAGGTGGAACCTCTAGCTAGCCGACTCACTATAGGGATAATCGCCCTGAGCAAAGACC | -0.0193 ± 0.12 |
| CTCGAGGATATCAAGATCTGGCCTCGGCTCATTAAAAGGAACCTCTAGCTAGCCGACTCACTATAGGGATAATCGCCCTGAGCAAAGACC | 2.97 ± 0.0761 |
| CTCGAGGATATCAAGATCTGGCCTCGGCTTTTTAGATGGAACCTCTAGCTAGCCGACTCACTATAGGGATAATCGCCCTGAGCAAAGACC | 0.28 ± 0.11 |
| CTCGAGGATATCAAGATCTGGCCTCGGCGTTTTAATCGGAACCTCTAGCTAGCCGACTCACTATAGGGATAATCGCCCTGAGCAAAGACC | 0.636 ± 0.0931 |
| CTCGAGGATATCAAGATCTGGCCTCGGCATACTAAAAGGAACCTCTAGCTAGCCGACTCACTATAGGGATAATCGCCCTGAGCAAAGACC | 0.619 ± 0.0967 |
| CTCGAGGATATCAAGATCTGGCCTCGGCGCGGAAGCGGGAACCTCTAGCTAGCCGACTCACTATAGGGATAATCGCCCTGAGCAAAGACC | -0.566 ± 0.121 |
| CTCGAGGATATCAAGATCTGGCCTCGGCCACGTAAAAGGAACCTCTAGCTAGCCGACTCACTATAGGGATAATCGCCCTGAGCAAAGACC | 1.76 ± 0.0916 |
| CTCGAGGATATCAAGATCTGGCCTCGGCCGCATAAAAGGAACCTCTAGCTAGCCGACTCACTATAGGGATAATCGCCCTGAGCAAAGACC | 1.46 ± 0.0793 |
| CTCGAGGATATCAAGATCTGGCCTCGGCGTTTTACAGGGAACCTCTAGCTAGCCGACTCACTATAGGGATAATCGCCCTGAGCAAAGACC | 2.89 ± 0.0835 |
| CTCGAGGATATCAAGATCTGGCCTCGGCCGCTATCGCGGAACCTCTAGCTAGCCGACTCACTATAGGGATAATCGCCCTGAGCAAAGACC | -0.806 ± 0.119 |
| CTCGAGGATATCAAGATCTGGCCTCGGCCTTTTACACGGAACCTCTAGCTAGCCGACTCACTATAGGGATAATCGCCCTGAGCAAAGACC | 1.93 ± 0.075 |
| CTCGAGGATATCAAGATCTGGCCTCGGCCTTTTACTGGGAACCTCTAGCTAGCCGACTCACTATAGGGATAATCGCCCTGAGCAAAGACC | 2.53 ± 0.0719 |
| CTCGAGGATATCAAGATCTGGCCTCGGCACCCCACGCGGAACCTCTAGCTAGCCGACTCACTATAGGGATAATCGCCCTGAGCAAAGACC | -1.03 ± 0.136 |
| CTCGAGGATATCAAGATCTGGCCTCGGCCTTTTATGTGGAACCTCTAGCTAGCCGACTCACTATAGGGATAATCGCCCTGAGCAAAGACC | 2.69 ± 0.0743 |
| CTCGAGGATATCAAGATCTGGCCTCGGCATTTTAGGCGGAACCTCTAGCTAGCCGACTCACTATAGGGATAATCGCCCTGAGCAAAGACC | -0.396 ± 0.116 |
| CTCGAGGATATCAAGATCTGGCCTCGGCGCGTGGCGAGGAACCTCTAGCTAGCCGACTCACTATAGGGATAATCGCCCTGAGCAAAGACC | -0.862 ± 0.192 |
| CTCGAGGATATCAAGATCTGGCCTCGGCCCCATAAAAGGAACCTCTAGCTAGCCGACTCACTATAGGGATAATCGCCCTGAGCAAAGACC | 2.77 ± 0.0828 |
| CTCGAGGATATCAAGATCTGGCCTCGGCGTTTTAGTCGGAACCTCTAGCTAGCCGACTCACTATAGGGATAATCGCCCTGAGCAAAGACC | -0.506 ± 0.12 |
| CTCGAGGATATCAAGATCTGGCCTCGGCCGCCCATTTGGAACCTCTAGCTAGCCGACTCACTATAGGGATAATCGCCCTGAGCAAAGACC | -0.832 ± 0.113 |

Reference: article doi:10.1101/2024.03.05.583629
